Screening results: PubChem BioAssay, National Center for Advancing Translational Sciences (NCATS)
ATXN2 expr inh – inhibitors of ATXN2 expression; HEK-293 ATXN2-luciferase reporter, luminescence, 24 h; Potency, µM (series often up to 57 µM), inactives show at the top dose activity change, negative = inhibition, hits mostly inhibitors; 0.72% of 360,000 active; AID 1745845; note: potency is the fitted concentration of half-maximal effect; % is set by controls: 0 for no effect and ±100 for the full control effect; nearly all actives have a fitted effect of over 55% in size
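ATXN2-luciferase reporter cells (luciferase flanked by upstream and downstream ATXN2 gene portions) were treated 24 h at 37 °C with compounds at up to 57 uM. SteadyGlo luminescence gave expression; GF-AFC fluorescence gave viability.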
S2 tox – reduces viability in counter-screen for ATXN expression inhibitors; S2 cells (HEK-293 line with an ATXN2-luciferase reporter) viability, CellTiter-Fluor protease fluorescence, 24 h; Potency, µM (top dose mostly 56.7 µM), usual class: cytotoxic; 0.49% of 400,000 active; note: potency is the fitted concentration of half-maximal effect; nearly all actives have a fitted effect of over 40% in size
TGFb SMAD3 inh – blocks TGF-b signaling | HepG2 CAGA-GFP TGF-b/SMAD3 reporter, GFP fluorescence, 18 h; TGF-beta stimulated, 500 pg/mL final | 1.2% of 410,000 active | Potency, µM (titrated, usually from 46.1 µM), for inactives: at the top dose activity, negative = inhibition, actives largely listed as inhibitors; note: potency is the fitted concentration of half-maximal effect; % is set by controls: 0 for no effect and ±100 for the full control effect; nearly all actives have a fitted effect of over 65% in size
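HEPG2 CAGA-GFP reporter cells (1000/well, DMEM with 1% FBS) received compounds, then recombinant TGF-beta at 500 pg/mL final for 18 hours at 37 degrees C. Per-cell GFP summed per well was normalised to unstimulated and stimulated DMSO controls before curve fitting.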
HepG2 viability – counter-screen for TGF-b inhibitors: cytotoxicity in HepG2 cells; HepG2 CAGA-GFP viability, ATP luminescence, 18 h; AID 588856; 0.76% of 410,000 active; Potency, µM (series often up to 46.1 µM), without a hit: at the top dose activity change, negative = cytotoxicity, most hits filed as cytotoxic; note: potency is the fitted concentration of half-maximal effect
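HepG2 CAGA-GFP cells (1000/well, DMEM with 1% FBS) received compound, then TGF-beta at 500 pg/mL final, and were incubated 18 hours at 37 degrees C. Viability was read by CellTiter-Glo luminescence. Media-only wells were set as complete cell-killing and DMSO as no toxicity.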
IL-1B inflam inh – inhibitors of inflammasome signaling (IL-1 beta secretion); THP-1 LPS/ATP IL-1B secretion, AlphaLISA, 16 h; active compounds read low; activity change, % at 57.5 µM; 4.7% of 360,000 active; AID 743279; in the data active = activity change below about -50%; inconclusive = mostly about -30% to -49%; note: % is set by controls: 0 for no effect and ±100 for the full control effect
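THP-1 cells pretreated 1 hr with compounds (up to 57.5 uM final), then stimulated with LPS (250 ng/mL final) plus ATP (1.25 mM final); secreted IL-1B measured by AlphaLISA after 16 hr, decreased signal indicating inhibition.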
An asterisk follows results filed as active; i = inactive; ? = inconclusive; nt = no result shown; ! = repeats disagree. Shown are actives, neighbours in structure and some others; about 5.7% of the full set was active somewhere. Unless noted, calls come from the whole dose curve; as a rule, active = well fitted curve in the direction sought with a large enough effect; inconclusive = small, poorly fitted or top-dose-only effect, or another doubt; inactive = no such curve, though single readings can be large; an effect the other way counts as inactive or inconclusive.

SMILES | ATXN2 expr inh | S2 tox | TGFb SMAD3 inh | HepG2 viability | IL-1B inflam inh
Cc1nc2scc(C)n2c(=O)c1S(=O)(=O)Nc1ccc(F)cc1 | -2.3% | i | 5.3% | 0.1% | -4.6
COc1ccccc1/C=C/C(=O)Nc1cccc(S(=O)(=O)NC2=NCCCCC2)c1 | 3.4% | ? | -25.5% | -4.5% | -57.1*
Clc1ccc(C[n+]2cc(-c3ccccc3)n3c2CCCCC3)c(Cl)c1 | ? | ? | ? | -30.6% | -91.2*
CCOC(=O)N(C(=O)c1ccccc1)c1ccccc1 | nt | nt | ? | -20.2% | nt
CC(C)Oc1ccc(C(CCN)C2CCCCC2)cc1 (centres undefined) | ? | nt | ? | 11.2µM* | -98.7*
CCC(Sc1nc(-c2ccccc2)[nH]c1S(=O)(=O)c1ccc(C)cc1)C(=O)O (centres undefined) | 15.2% | i | -17.0% | 3.5% | nt
CC(=O)Nc1cc(C(=O)NCc2ccc(F)cc2)ccc1Sc1ccc(C)cc1 | nt | nt | -11.3% | -28.6% | nt
Cc1ccccc1CNc1ccc(C(CC(N)=O)NC(=O)c2ccccc2)cc1[N+](=O)[O-] (centres undefined) | ? | ? | -22.9% | -38.2% | -78.4*
CCCCC(=O)Nc1cccc(-c2nc3ncccc3o2)c1 | 3.3% | i | -1.8% | -1.3% | -24.8
COc1ccc2nc3sc(C(=O)N4CCN(c5ccccc5)CC4)cc3cc2c1 | -3.5% | i | -18.7% | 0.1% | nt
CCOc1ccccc1C(=O)Nc1c(C(=O)Nc2ccc(F)cc2)oc2ccccc12 | 4.1% | ? | ? | 8.4% | nt
CC(C)n1c(=N)c(C(=O)NCCc2ccccc2)cc2c(=O)n3ccccc3nc21 | -23.6% | nt | -8.8% | -33.4% | -51.9*
COc1ccc(OC)c(-c2nnc3n2N=C(c2ccc(OC)c(OCC4CC4)c2)CS3)c1 | ? | ? | 7.94µM* | -25.8% | nt
Cc1ccc2c(c1)[C@H]1[C@H](CO2)[C@H](c2ccccc2)[C@]2(C)C(=O)Nc3cc(Cl)ccc3C(=O)N12 | -7.9% | ? | -9.0% | -15.0% | -21.0
C=CCn1c(C)cc(C2=NNC(=Nc3ccc(C)cc3)SC2)c1C | 15.2% | i | -0.8% | -10.5% | -3.7
CCCN(Cc1cccs1)C(=O)Nc1cc(C)cc(C)c1 | nt | nt | -2.3% | -10.7% | nt
CN1CCC(N(C)S(=O)(=O)c2ccc(NC(=O)c3ccc(S(=O)(=O)N(C)C)cc3)cc2)CC1 | -7.1% | i | -3.6% | -17.5% | -10.6
CN(C(=O)CSc1nc(N)c2c3c(sc2n1)CSC(C)(C)C3)c1ccccc1 | 11.5% | i | ? | -17.1% | -55.0*
COc1ccc(NC(=O)CCS(=O)(=O)c2nc(-c3cccs3)cc(C(F)(F)F)n2)cc1OC | nt | nt | 15.8µM* | -106.4% | nt
C1=C(c2ccc3c(c2)CN(Cc2cccn2-c2ncccn2)CCO3)Cc2ccccc21 | nt | i | nt | nt | nt
COc1ccc(NC(=O)NC(C)c2c(-n3cccc3)sc3c2CCN(C)C3)c(OC)c1 (centres undefined) | nt | nt | ? | -29.8% | nt
Cc1ccc(NC(=O)c2ccc3c(=O)n4nc(Nc5ccccc5C)sc4nc3c2)cc1C | -31.1% | i | ? | 2.82µM* | nt
O=C(c1cccs1)N1CCN(c2cccc(Cl)c2)CC1 | -35.0% | i | -2.1% | -29.6% | -14.0
CCc1c(C)sc2nc3c(C(=O)N4CCOCC4)cc(C(=O)c4ccccc4O)cn3c(=O)c12 | -20.4% | i | -27.3% | -12.3% | -64.2*
Cc1ccc(COCC(CC(C)C)N2CCN(C(=O)c3cccc(C(F)(F)F)c3)CCC2=O)cc1 (centres undefined) | ? | ? | ? | -12.4% | -27.2
SMILES | ATXN2 expr inh | S2 tox | TGFb SMAD3 inh | HepG2 viability | IL-1B inflam inh
CCCCc1ccc(-c2csc(/C(C#N)=C\c3ccc(C)o3)n2)cc1 | -9.6% | i | -1.0% | 2.4% | -50.1*
COC(=O)COc1ccc(C(=O)Cn2c(NCCCO)nc3ccccc32)cc1 | -15.3% | i | 0.0% | 26.9% | -93.2*
CCc1cc(C(=O)c2ccccc2)c(N)s1 | -9.6% | ? | -17.3% | -29.2% | -8.5
CC(C)N(CCNC(=O)COc1ccc2oc3c(c2c1)CCCC3)C(C)C | -12.9% | i | 0.0% | -34.3% | -77.3*
Cc1nn(C(C)C)c(C)c1CN1CCC(C(=O)Nc2cccc(-c3cccc(F)c3)c2)CC1 | -36.3% | i | ? | 11.2µM* | -52.1*
C=CCC[C@@H](Cc1ccc(F)cc1)C(=O)OC[C@@H]1CCCN1C(=O)[C@@H](CC=C)CC(=O)N(CCO)Cc1ccccc1 | ? | ? | ? | 12.6µM* | -73.2*
O=C1C=C(NCCc2cc(Br)c(O)c(Br)c2)C(=O)c2ncccc21 | 9.47µM* | ? | ? | 7.08µM* | -104.7*
COc1cccc(NC(=O)Cn2c(=O)n(CC(=O)NCCc3ccccc3)c(=O)c3sccc32)c1 | nt | nt | -2.2% | -2.2% | nt
COc1ccc(-c2cc(C(F)(F)F)nc(S(=O)(=O)CCCC(=O)Nc3cccnc3Cl)n2)cc1OC | ? | ? | ? | -1.6% | -107.2*
COC(=O)c1c(NC(=O)Nc2ccc(Cl)cc2)sc(C)c1C | -3.4% | ? | -5.3% | -32.6% | 27.9
Cc1cccc2cc(CN(Cc3cccnc3)C(=S)NCCCN(C)C)c(=O)[nH]c12 | -5.2% | i | 0.9% | -12.3% | -6.7
Cc1cc(C(=O)N2CCN(c3cccc(Cl)c3)CC2)n(-c2ccccc2)n1 | -14.5% | nt | nt | nt | nt
Cn1c(CN2CCCC2)nc2cc(NS(=O)(=O)c3ccc(Cl)cc3)ccc21 | 0.0% | i | -5.0% | -23.9% | -7.9
COc1ccc2sc(-c3ccccc3OC)c(-c3ccc(OCCN(C)C)cc3)c2c1 | ? | nt | 15.8µM* | 15.8µM* | ?
CCc1ccc(C(=O)c2cn(CC(=O)Nc3cc(OC)ccc3OC)c3ccc(Cl)cc3c2=O)cc1 | -2.4% | i | 0.6% | 1.4% | nt
Nc1ccc(C(=O)N/N=C/c2cn(Cc3ccccc3)c3ccccc23)cc1 | -18.3% | i | 2.82µM* | -0.5% | i
CC(Cl)C(=O)Nc1cc(C(C)(C)C)nn1-c1ccccc1 (centres undefined) | nt | i | 20.8% | -3.1% | -9.3
CCc1ccc(CNC(=O)c2ccc(Cn3c(=O)c4cccn4c4cccnc43)cc2)cc1 | -1.7% | i | -8.7% | -1.3% | nt
O=C(Nc1ccc(-c2nc3ncccc3o2)cc1)c1ccc([N+](=O)[O-])o1 | -26.1% | i | ? | -22.0% | -80.4*
Oc1ccccc1-c1nc(NCCN2CCOCC2)c2ccccc2n1 | -16.4% | ? | 7.7% | -31.2% | nt
Cc1ccc(C(=O)/C=C/c2ccc(-c3ccc(C)cc3)o2)cc1 | -36.4% | i | 4.8% | -37.2% | -13.8
O=c1oc2ccc(Br)cc2cc1S(=O)(=O)c1ccc(F)cc1 | ? | nt | ? | -2.6% | -77.8*
CCOc1ccc2oc(=O)cc(CN3CCN(C(=O)c4ccc(Cl)cc4)CC3)c2c1 | nt | nt | ? | -24.6% | nt
